The source of these data is ChEMBL document CHEMBL3988442, “University of Dundee, Small-Polar-MMV Screening Library” (2021).

The experiment deals with T1, Tyrosyl-tRNA synthetase, putative (Trypanosoma cruzi (strain CL Brener)) (UniProt Q4DSP6).
T1 sequence (whole entry): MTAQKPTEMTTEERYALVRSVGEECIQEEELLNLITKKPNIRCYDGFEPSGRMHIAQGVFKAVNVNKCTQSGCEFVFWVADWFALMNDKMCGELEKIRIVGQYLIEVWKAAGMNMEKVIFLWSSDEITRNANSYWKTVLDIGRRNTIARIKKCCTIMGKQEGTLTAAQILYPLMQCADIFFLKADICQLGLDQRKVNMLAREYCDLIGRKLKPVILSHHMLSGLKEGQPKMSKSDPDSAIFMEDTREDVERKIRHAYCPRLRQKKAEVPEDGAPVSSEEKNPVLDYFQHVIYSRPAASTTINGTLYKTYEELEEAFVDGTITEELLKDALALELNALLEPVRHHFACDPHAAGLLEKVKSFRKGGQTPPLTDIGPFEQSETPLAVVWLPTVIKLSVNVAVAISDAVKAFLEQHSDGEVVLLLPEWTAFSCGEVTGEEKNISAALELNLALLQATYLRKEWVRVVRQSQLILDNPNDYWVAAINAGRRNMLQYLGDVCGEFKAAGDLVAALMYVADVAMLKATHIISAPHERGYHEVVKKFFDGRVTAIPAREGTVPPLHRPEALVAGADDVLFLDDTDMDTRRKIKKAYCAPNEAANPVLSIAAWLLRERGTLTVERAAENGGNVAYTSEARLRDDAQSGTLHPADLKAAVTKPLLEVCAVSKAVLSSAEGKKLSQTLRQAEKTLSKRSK
As to the kind of experiment: Trypanosoma cruzi tyrosyl tRNA synthetase (TcYRS) SOP. Also noted: scale not given: direction of the effect not stated beside the values. The experiment is classed as functional. Particulars: 30 µM.
For `CCCc1n[nH]cc1C(=O)N1CCC(c2nccn2CCOC)CC1`, the Percent Effect came to 12.2%.

The compound `Cc1cc(C)n2cc(CN3CCCC3Cn3nc(C)nc3C)nc2n1` (stereo not given) showed a Percent Effect of 15.4%.

The compound `CN(C)S(=O)(=O)N1CCCC(c2cccc(Cc3ccccc3)n2)C1` (stereo not given) had a Percent Effect of 0%.

`CC(C)NC(=O)CC1COC2(CCN(Cc3cccs3)CC2)C1` (stereo not given) showed a Percent Effect of 7.5%.

With `CCc1nc(C2CCCN2C(=O)c2c[nH]c(C)n2)no1` (stereo not given), the Percent Effect was found to be 12.8%.

The compound `Cc1cc(NC(=O)NCC2CCOC2)no1` (stereo not given) showed a Percent Effect of 7.69%.

With `CC(C)(O)CN1CCN(C(=O)c2cccnc2O)CC1`, the Percent Effect was 1.21%.

With `CC1(C)OCC(CNC(=O)c2cnn(-c3ccc(Cl)cc3)c2N)O1` (stereo not given), the Percent Effect turned out to be 2.5%.

In turn, `O=c1c2ccccc2nc2n1C(CSc1ccc(Cl)cc1Cl)CN2` (stereo not given) had a Percent Effect of 10%.

The compound `Cc1ccc(CN2CCCn3c(nc(CN4CCCC4)cc3=O)C2)s1` yielded a Percent Effect of 7.69%.

The compound `CC(C(=O)N1CCCC1)N1CCC(c2nccn2Cc2cscn2)CC1` (stereo not given) registered a Percent Effect of 12.2%.

`Cn1ccc(C(=O)NCc2cccc(NC(=O)C3CCC3)c2)cc1=O` yielded a Percent Effect of 21.2%.

`c1cc(-c2nc(CN3CCn4c(nnc4C4CC4)C3)cs2)cs1` displayed a Percent Effect of 8.43%.

`Cc1ccc(-c2nc(CN3CCCC(Cn4cncn4)C3)no2)cc1` (stereo not given) yielded a Percent Effect of 0%.

With `c1cc(-c2noc(CN3CCn4c(nnc4C4CC4)C3)n2)co1`, the Percent Effect was determined as 10.8%.

In turn, `Cn1cnc2c1CCN(Cc1cccc(C(N)=O)c1)C2` displayed a Percent Effect of 13.2%.

On to `CCn1ccnc1CN(C)CC1CCCN1c1cccnn1` (stereo not given), for which the Percent Effect was 12.8%.

Compound `CNc1cc(C2CCCN2C(=O)c2ccc3oc(=O)n(C)c3c2)ccn1` (stereo not given) yielded a Percent Effect of 7.5%.

In turn, `Cc1cccc(N2CCN(C(=O)Nc3cnn(CC(N)=O)c3)CC2)c1` returned a Percent Effect of 25.3%.

`CC(C)c1cc(N2CCC(N)CC2)n2nccc2n1` yielded a Percent Effect of 17.1%.
